Compound activity deposited in PubChem by National Center for Advancing Translational Sciences (NCATS).
Shown are actives, neighbours in structure and some others; about 6.8% of the full set was active somewhere.
KB-3-1 cytotox = qHTS assay for MDR1-selective chemotherapeutics: Primary screen using the parental adenocarcinoma cell KB-3-1. KB-3-1 viability, CellTiter-Glo ATP luminescence, 72 h. Potency, µM (doses to about 46.1 µM), actives largely listed as cytotoxic. 400,000 compounds, 1.4% hits; further: on the % scale 0 is the no-effect control and ±100 the full control effect; nearly all actives have a fitted effect of over 60% in size
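KB-3-1 cells, DMEM (no phenol red) + 10% FBS; compound by pin transfer, 72 h, 37 °C. Readout: CellTiter-Glo luminescence after 10 min. Data normalized, curve-fitted.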
KB-V1 cytotox = qHTS assay for MDR1-selective chemotherapeutics: Primary screen using the drug-selected MDR subline cells KB-V1; KB-V1 MDR cells viability, CellTiter-Glo, 72 h; Potency, µM (top dose mostly 46.1 µM), hits mostly cytotoxic; 400,000 compounds, 3.4% hits; further: on the % scale 0 is the no-effect control and ±100 the full control effect; nearly all actives have a fitted effect of over 60% in size
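Readout: CellTiter-Glo luminescence, 10 min after addition. Cells: KB-V1 MDR subline, 72 h at 37 degrees C with compound. Analysis: corrected, normalized data fitted to concentration-effect curves.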
SW480 rereplic = A quantitative high throughput screen for small molecules that induce DNA re-replication in SW480 colon adenocarcinoma cells. SW480 DNA re-replication, Hoechst DNA content imaging, 48 h. Potency, µM (series often up to 46.1 µM), without a hit: top-dose re-replication activation, hits mostly activators. 340,000 compounds, 1.8% hits. AID 624297, 2012; further: % of control where 0% means no effect; nearly all actives have a fitted effect of over 55% in size
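Treated cells incubate 48 hr (37 C, 5% CO2), are stained 40 min with Hoechst, and nuclear fluorescence is enumerated; a rise in nuclei with high DNA signal marks re-replication.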
TSG101-PTAP inh = qHTS Assay for Iinhibitors of HIV-1 Budding by Blocking the Interaction of PTAP/TSG101; Tumor susceptibility gene 101 protein (Homo sapiens), Q99816; Fluorescence polarization, FITC-PTAP peptide / Tsg101 binding; Potency, µM (highest dose often 115 µM), for inactives: top-dose activity change, negative = inhibition, actives largely listed as inhibitors; 340,000 tested, under 10 active; AID 493005, 2010; active means well fitted inhibition curve with a large enough effect in the main read-out, with a control signal flat, not every such curve was filed as active; inconclusive means small, poorly fitted or top-dose-only effect, or effect the other way, or a change in a side signal; inactive means no such curve, though single readings can be large or run the other way; further: % of control where 0% means no effect
Target sequence (Q99816 whole entry, looked up): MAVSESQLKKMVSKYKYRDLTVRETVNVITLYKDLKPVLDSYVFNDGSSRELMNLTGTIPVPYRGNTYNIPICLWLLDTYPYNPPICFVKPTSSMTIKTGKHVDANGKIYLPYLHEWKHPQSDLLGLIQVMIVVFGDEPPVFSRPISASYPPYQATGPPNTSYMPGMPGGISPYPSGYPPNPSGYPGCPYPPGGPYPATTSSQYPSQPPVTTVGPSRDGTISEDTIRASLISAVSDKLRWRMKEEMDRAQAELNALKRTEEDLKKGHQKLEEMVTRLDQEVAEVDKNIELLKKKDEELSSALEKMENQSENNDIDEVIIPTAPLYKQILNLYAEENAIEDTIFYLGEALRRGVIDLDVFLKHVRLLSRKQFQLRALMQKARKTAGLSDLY
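FP read-out: FITC-PTAP peptide, 50 nM final, binding Tsg101 binding domain, 10 uM final; 20 min, r.t.; 10 mM HEPES pH 7.5, 0.15 M NaCl, 0.01% Tween 20, 3 mM EDTA, 0.1 mM TCEP.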
PINK1 modulator = A Quantitative High throughput Screen to Identify Chemical Modulators of PINK1 Expression. PINK1 immunofluorescence, high-content cytometry, 24 h. Potency, µM (titrated, usually from 76.6 µM), without a hit: at the top dose activation (PINK1 increase), hits mostly activators. 410,000 compounds, 0.2% hits. AID 624263, 2012; active means well fitted activation curve with a large enough effect; inconclusive means small, poorly fitted or top-dose-only effect; cell line not stated here; further: % of control where 0% means no effect; nearly all actives have a fitted effect of over 65% in size
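Fluorescence from anti-PINK1 antibody, together with nuclear and cell stains, was scanned on a laser-scanning cytometer. Before staining, stable-line cells were incubated 24 hours with compounds at 5 concentrations; primary antibody 12 h at 10 degrees C.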
MCF10A rereplic = A quantitative high throughput screen for small molecules that induce DNA re-replication in MCF 10a normal breast cells; MCF 10A DNA re-replication, Hoechst nuclear intensity, 48 h; Potency, µM (highest dose often 46.1 µM), for the others: top-dose activity, positive = re-replication, most hits filed as activators; 350,000 compounds, 2.9% hits; AID 624296, 2012; further: % of control where 0% means no effect; nearly all actives have a fitted effect of over 50% in size
The depositor's hits bear a star; ! = not active in a repeat; [ ] = dose if it differs, or a comment. Unless noted, the call rests on the fitted dose curve; in most records, active means well fitted curve in the direction sought with a large enough effect; inconclusive means small, poorly fitted or top-dose-only effect, or another doubt; inactive means no such curve, though single readings can be large; an effect the other way counts as inactive or inconclusive. Potency means the concentration at half of the fitted maximal effect.

For CC[C@H]1CC2CN3CCc4c([nH]c5cc(OC)ccc45)[C@](C(=O)OC)(C2)[C@H]13 the results were KB-3-1 cytotox inactive, KB-V1 cytotox inactive, SW480 rereplic 0.73µM*, TSG101-PTAP inh 2%, PINK1 modulator inconclusive and MCF10A rereplic inconclusive.
Screening O=C(c1csnn1)N1CCC[C@@]2(CCN(Cc3ccncc3)C2)C1 returned PINK1 modulator 0%.
`O=C(CN1C(=O)C(=O)N(C2CCCC2)C1=O)Nc1cc(Cl)ccc1[N+](=O)[O-]` gave SW480 rereplic -3%, TSG101-PTAP inh -7%, PINK1 modulator -2% and MCF10A rereplic inconclusive.
For Clc1ccc(COC(Cn2ccnc2)c2ccc(Cl)cc2Cl)c(Cl)c1 (stereo not drawn) the results were KB-3-1 cytotox inactive, KB-V1 cytotox inconclusive, SW480 rereplic inconclusive, TSG101-PTAP inh -2%, PINK1 modulator 1% and MCF10A rereplic 12µM*.
`COC(=O)C1=C(c2cc3ccccc3o2)C[C@@H]2CC[C@H]1N2C(=O)N1CCCC1` gave KB-3-1 cytotox inconclusive, KB-V1 cytotox inactive, SW480 rereplic -2%, TSG101-PTAP inh -2%, PINK1 modulator 0% and MCF10A rereplic -8%.
`Cc1ccc(C(=O)Nc2ccc(Cl)cc2C(=O)c2ccccc2)cc1` gave KB-3-1 cytotox inactive, KB-V1 cytotox 21µM*, SW480 rereplic 9%, TSG101-PTAP inh -4%, PINK1 modulator 10%[38.3 µM] and MCF10A rereplic 3%.
For COc1ccccc1N1CCN(Cc2ccccc2F)CC1 the results were KB-3-1 cytotox inactive, KB-V1 cytotox inactive, SW480 rereplic -3%, TSG101-PTAP inh -9%, PINK1 modulator 1% and MCF10A rereplic 9%.
Screening O=C(c1ccc(CNS(=O)(=O)c2ccc(Br)cc2)cc1)N1CCC2(CC1)OCCO2 returned KB-3-1 cytotox inactive, KB-V1 cytotox inactive, SW480 rereplic 0.58µM*!, TSG101-PTAP inh 1%, PINK1 modulator 1% and MCF10A rereplic inconclusive.
Screening O=c1oc2ccccc2c(O)c1Cc1c(O)c2ccccc2oc1=O returned SW480 rereplic -5%[20.6 µM] and MCF10A rereplic 13%[20.6 µM].
`O=C(CCl)Nc1nccs1` gave KB-3-1 cytotox inconclusive, KB-V1 cytotox inconclusive, SW480 rereplic 16µM*, TSG101-PTAP inh -1%, PINK1 modulator 0% and MCF10A rereplic inconclusive.
COC(COC(N)=O)C1=C(N2CC2)C(=O)C(C)=C(N2CC2)C1=O (stereo not drawn) was read as KB-3-1 cytotox 4.1µM*, KB-V1 cytotox inconclusive, SW480 rereplic inconclusive, TSG101-PTAP inh -5%, PINK1 modulator -2% and MCF10A rereplic inconclusive.
For CCN1C(=O)C(=C2C=C(C)N(Cc3ccco3)C(C)=C2)C(=O)N(CC)C1=S the results were KB-3-1 cytotox inactive, KB-V1 cytotox inactive, SW480 rereplic inconclusive, TSG101-PTAP inh 1%, PINK1 modulator 2% and MCF10A rereplic 13µM*.
N#Cc1ncc(N=Cc2ccc(N(CCCl)CCCl)cc2)s1 was read as KB-3-1 cytotox inconclusive, KB-V1 cytotox inactive, SW480 rereplic inconclusive, TSG101-PTAP inh 11%, PINK1 modulator 1% and MCF10A rereplic 21µM*.
For C=CCn1c(=O)c(C=Nc2c(OC)cccc2[N+](=O)[O-])c(O)n(CCCC)c1=O the results were KB-3-1 cytotox inactive, KB-V1 cytotox inactive, SW480 rereplic inconclusive, TSG101-PTAP inh 3%, PINK1 modulator 4% and MCF10A rereplic 7.3µM*.
For COc1ccc(-n2c(/C=C\c3ccccc3F)nc3ccccc3c2=O)cc1OC the results were KB-3-1 cytotox inconclusive, KB-V1 cytotox inconclusive and PINK1 modulator 2%.
`CCC(C)(S(=O)(=O)CC)S(=O)(=O)CC` gave SW480 rereplic 7% and MCF10A rereplic 4%.
Screening COc1cc2c(c(OC)c1OC)-c1ccc(C(=O)O)cc1[C@@H](NC(C)=O)CC2 returned KB-3-1 cytotox inactive, KB-V1 cytotox inactive, SW480 rereplic -1%, TSG101-PTAP inh -2%, PINK1 modulator 7% and MCF10A rereplic -1%.
Screening CC[n+]1c(/C=C/N(C)c2ccccc2)sc2ccc(Cl)cc21 returned KB-3-1 cytotox 15µM*, KB-V1 cytotox 12µM*, SW480 rereplic 7%, TSG101-PTAP inh -6% and MCF10A rereplic 2%.
O=C(CN1CCCC2CCCCC21)c1ccc(I)cc1 (stereo not drawn) was read as KB-3-1 cytotox inactive and KB-V1 cytotox inactive.
Screening Cc1[nH]nc2ccc(-c3cncc(OC[C@@H](N)Cc4c[nH]c5ccccc45)c3)cc12 returned KB-3-1 cytotox inconclusive, KB-V1 cytotox 26µM*, SW480 rereplic inconclusive, TSG101-PTAP inh -3%, PINK1 modulator -2% and MCF10A rereplic 2.3µM*.
For COCCOC(=O)c1c(N)n(Cc2ccccc2)c2nc3ccccc3nc12 the results were KB-3-1 cytotox inactive, KB-V1 cytotox inactive, SW480 rereplic 25%, TSG101-PTAP inh -8%, PINK1 modulator 0% and MCF10A rereplic 2%.
`CC1[C@H]2Cc3ccc(O)cc3[C@]1(C)CCN2CCc1ccccc1` (stereo partly drawn) gave KB-3-1 cytotox inactive, KB-V1 cytotox inconclusive, SW480 rereplic 1µM*, TSG101-PTAP inh 3%, PINK1 modulator 0% and MCF10A rereplic -3%.
`OC[C@@H](O)[C@H]1O[C@@H]2OC(C(Cl)(Cl)Cl)O[C@H]2[C@H]1O` (stereo partly drawn) gave SW480 rereplic -4% and MCF10A rereplic 2%.
For CCOC(=O)c1c(/N=C/c2c(O)n(-c3cccc(C)c3)c(=O)[nH]c2=O)sc2c1CCCC2 the results were KB-3-1 cytotox inactive, KB-V1 cytotox inactive, SW480 rereplic inconclusive, TSG101-PTAP inh 1%, PINK1 modulator 14% and MCF10A rereplic inconclusive.
